# This is a sample that favours compounds with a hit; in the whole collection about 2.1% have one here.
# FUS suppressor = suppressors of FUS proteinopathy in yeast; Potency, µM (doses to about 76.6 µM), most hits filed as activators; 0.24% of 390,000 active; S. cerevisiae FUS-expressing, growth rescue, OD600, 24 h;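 also: plate controls were DMSO vehicle for no effect and reference control for full effect; nearly all actives have a fitted effect of over 55% in size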
#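 Steps: raffinose overnight preculture; dilution to OD 0.005 in 2% galactose minimal medium; compound addition (concentration series); 24hr at 30C, 99% humidity; absorbance read at 600 nm.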
# Abeta rescue = compounds reversing amyloid beta toxicity in yeast; yeast expressing A-beta42, growth rescue, OD600, 48 h; response scale: 0% DMSO, 100% iron-clioquinol control; Potency, µM (top dose mostly 46.1 µM), most hits filed as activators; 0.063% of 410,000 active; AID 1347071; also: nearly all actives have a fitted effect of over 55% in size
#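 Growth rescue measured by 600 nm absorbance after 48 h yeast culture at 30 C with compound. Values normalized between DMSO and an equimolar ferric chloride plus clioquinol control.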
# aSyn yeast inh = alpha-synuclein toxicity inhibition in yeast; Yeast expressing alpha-synuclein, growth rescue, BacTiter-Glo, 24 h; Potency, µM (doses to about 46.1 µM), inactives show top-dose growth rescue (activation), usual class: activators; 0.14% of 370,000 active; AID 652106; also: % of control where 0% means no effect; nearly all actives have a fitted effect of over 65% in size
#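 Rescue of yeast growth: cells expressing toxic alpha-synuclein, induced in galactose at OD600 0.02, incubated with compound 24 h at 30 C. ATP luminescence quantified growth; inhibitors of toxicity appear as activators.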
# TDP-43 yeast inh = rescues yeast growth from TDP-43 toxicity; 1.8% of 410,000 active; TDP-43 expressing yeast growth rescue, BacTiter-Glo, 24 h; Potency, µM (doses to about 46.1 µM), for the others: at the top dose growth rescue (activation), usual class: activators; also: % of control where 0% means no effect; nearly all actives have a fitted effect of over 50% in size
#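 Cell-based yeast growth screen: TDP-43 expression induced in galactose, inoculum OD600=0.02 after raffinose pregrowth to mid-log. Read-out BacTiter-Glo luminescence at 24 hr, 30 deg C; inhibition of toxicity seen as signal increase.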
# Numbers without * were called inactive; i = inactive; ? = inconclusive; / = no result given; [ ] = remark or other dose. Calls follow the shape of the dose curve; as a rule, active = well fitted curve in the direction sought with a large enough effect; inconclusive = small, poorly fitted or top-dose-only effect, or another doubt; inactive = no such curve, though single readings can be large; an effect the other way counts as inactive or inconclusive. Potency is read from the fitted curve at half-maximal effect.
SMILES,FUS suppressor,Abeta rescue,aSyn yeast inh,TDP-43 yeast inh
O=C(O)c1cccc(-c2csc(C(O)c3ccc(F)c(F)c3)n2)c1 (stereo not given),i,i,-2.8%,?
Cc1nn(C(=O)CNS(=O)(=O)c2ccccc2)c(C)c1Sc1ccc(Cl)cc1,/,i,-11.0%,15.8µM*
CO/N=C1\CCn2c1c(C)c1ccccc12,i,i,-0.4%,-13.4%[1.82 µM]
Cc1ccccc1C(=O)N1CCC(Oc2cccnc2)CC1,i,/,/,/
C=Cc1ccc(Cn2nc(-c3ccccc3)ccc2=O)cc1,?,i,?,11.2µM*
C#CCNC(=O)C[C@H]1C[C@@]2(C(=O)OC)C(=C[C@H](C(C)(C)C)O[C@@H]2C)N(Cc2ccc(Cl)cc2Cl)C1=O,17.8µM*,/,/,/
COc1ccc(C=Nn2c(-c3ccccc3F)n[nH]c2=S)cc1OCc1ccccc1,i,/,/,/
O=C1CCC(CNc2ccccc2)N1c1ccccc1 (stereo not given),i,/,/,/
Cc1ccccc1N/N=C1\CCCNC1=O,i,i,-8.3%,16.3%
O=C(CSc1nnc(-c2cccs2)o1)Nc1cccc2ccccc12,i,/,/,/
COc1ccc(NC(=O)COC(=O)/C=C/C(=O)OCC(=O)Nc2ccc(OC)c(Cl)c2)cc1Cl,/,i,-0.5%,6.9%
O=C(CCC1N=C2c3ccccc3N=C(SCc3ccc(Cl)cc3)N2C1=O)NCCc1ccccc1 (stereo not given),31.6µM*,i,/,15.1%
C=C1c2nc3ccccc3n2C=C(c2ccc(C)cc2)N1c1ccccc1,/,i,-25.8%,14.1µM*
CC1CCN(c2oc(-c3ccco3)nc2S(=O)(=O)c2ccccc2)CC1,i,i,-5.0%,15.8µM*
CCCCNC(=S)N1CCn2cccc2C1c1ccc(F)cc1 (stereo not given),?,i,7.3%,15.8µM*
O=[N+]([O-])c1cccc(-c2nc(-c3cccs3)c(-c3cccs3)[nH]2)c1,i,?,-9.3%,8.6%
Cc1nnc(N2C(=O)C(O)=C(C(=O)c3ccco3)C2c2ccc(C(C)C)cc2)s1 (stereo not given),7.08µM*,i,-1.1%,8.6%
O=c1c([N+](=O)[O-])c(Cl)c2ccccc2n1Cc1ccccc1,i,/,/,/
S=c1[nH]c(-c2ccccc2)cn1/N=C/c1ccccc1Br,i,?,-18.7%,?
Nc1nc(N)c2[nH]c(-c3ccccc3)nc2n1,i,i,-11.5%,12.6µM*
COc1ccc2[nH]c(C)c(C(=O)CNc3nccs3)c2c1,/,/,0.6%,/
C[C@H]1CCCC(=O)N[C@@H](c2ccccc2)[C@@H](C)CCCC(=O)N[C@H]1c1ccccc1,i,/,/,/
O=S(=O)(Nc1ccc2c(c1)OCCO2)c1ccc2oc3ccccc3c2c1,i,i,25.1µM*,?
COc1ccc(C(=O)N/N=C(\C)c2ccccn2)cc1OC,i,i,8.3%,13.8%
Cc1ccc(-n2ccnc(NCCc3ccc(S(N)(=O)=O)cc3)c2=O)c(C)c1,i,i,/,10.8%
SMILES,FUS suppressor,Abeta rescue,aSyn yeast inh,TDP-43 yeast inh
CSc1nnc(NC(=O)Cc2coc3cc(C)ccc23)s1,i,i,/,23.2%
C[C@@H]1[C@@H](O)C[C@@]2(C[C@H](O)c3cc(F)ccc3O2)O[C@H]1c1ccccc1Cl,i,/,/,/
O=C(CSc1nnc(-c2cccnc2)n1Cc1ccco1)Nc1cc(Cl)ccc1F,i,/,/,/
CN(C)S(=O)(=O)c1cccc(C(=O)N/N=C\c2cccc(C#N)c2)c1,i,/,/,/
CCCNC(=O)Cn1c(SCc2ccccc2C)nc2ccncc21,/,/,0.3%,/
COc1cc(CNc2ncnc3c2ncn3[C@H]2CN(Cc3ccc(-c4ccccc4)cc3)C[C@@H](CO)O2)cc(OC)c1OC,?,i,-2.6%,9.0%
COc1ccc(CCNC(=O)Cc2c(C)c3c(cc(C)c4c(C)coc43)oc2=O)cc1OC,i,i,/,6.8%
Brc1ccccc1C1CC(c2ccccc2)=Nc2ccccc2N1 (stereo not given),i,i,-21.1%,35.5µM*
CCOc1ccccc1N(C)C(=O)c1c2c(nc3ccccc13)C(=O)N(C1CCCCC1)C2,i,i,/,0.0%
Nc1cccc(Oc2c(F)c(F)c(Oc3cccc(N)c3)c(F)c2F)c1,i,i,-13.1%,5.62µM*
COC(=O)C/C=C/[C@@H](C)[C@H](NC(=O)OCC(Cl)(Cl)Cl)c1ccc(-c2ccccc2)cc1,i,/,/,/
O=C(Nc1c(-c2ccc(C(F)(F)F)cc2)nc2ncccn12)C1CC1,i,/,/,/
O=C(CCl)Nc1cn(-c2ccccc2)nc1-c1ccc(F)cc1,i,i,4.2%,8.91µM*
CCN(CC)c1ncnc2c1ncn2[C@H]1CN(Cc2ccc(-c3ccccc3)cc2)C[C@@H](CO)O1,28.2µM*,i,?,2.0%
Cc1cc(NC(=O)COc2ccc(Cl)cc2Cl)n(-c2ccccc2)n1,i,i,2.8%,17.5%
CCOc1ccc(NC(=O)CSCc2cnn(-c3ccccc3)c2-n2cccc2)cc1,i,i,11.1%,20µM*
COC(=O)[C@]12C[C@H](CC(=O)N3CCCCC3)C(=O)N(CCC3=CCCCC3)C1=C[C@H](C(C)C)O[C@@H]2C1CC1,i,/,/,/
CCOc1cc(CNC(=O)CN2CCSc3ccccc32)cc(OCC)c1OCC,i,i,-12.1%,21.3%
COC(=O)CSc1nnc(-c2ccc(NS(=O)(=O)c3ccc(Cl)s3)cc2)o1,i,/,/,/
Cc1cc(C(=O)CSc2cccc[n+]2[O-])c(C)n1-c1ccccc1,i,i,?,?
COc1cccc(NC(=O)COC(=O)/C=C/c2c(C)nn(-c3ccccc3)c2C)c1,i,i,-16.7%,20µM*
CN(C)c1ccc(C(=O)OCC(=O)NC2CCCCCC2)cc1,i,i,-7.8%,21.8%
CCc1ccccc1NS(=O)(=O)c1ccc(-c2coc(C)n2)cc1,i,i,0.3%,12.6µM*
Cc1cc(NS(=O)(=O)c2ccc(C(C)C)cc2)no1,i,?,8.1%,14.1µM*
C=CCNc1nc(-c2cc3ccccc3o2)cs1,/,i,-1.4%,12.6µM*
SMILES,FUS suppressor,Abeta rescue,aSyn yeast inh,TDP-43 yeast inh
COc1ccc(C(O)c2nc(-c3cc(F)cc(F)c3)cs2)cc1 (stereo not given),i,?,?,35.5µM*
COc1cc2c(=O)c(C(=O)c3ccc(C)c(C)c3)cn(Cc3ccccc3F)c2cc1OC,i,?,/,?
NS(=O)(=O)Nc1cccc2cccnc12,/,/,-2.1%,/
CCS(=O)(=O)N1CCc2cc(C(=O)N3CCN(c4cccc(C(F)(F)F)c4)CC3)ccc21,?,i,/,?
COc1ccc(OC)c2c1C(=O)c1ccccc1C2=O,i,i,-4.9%,25.1µM*
COC1=CC(=O)c2c(ccc3ncnc(N)c23)C1=O,/,i,-67.4%,26.3%
CCOc1ccc(C2Nc3c(C)cccc3-c3cc(C)nn32)cc1 (stereo not given),i,?,/,11.2µM*
CCc1ccc(C2=Nn3c(nnc3-c3cccs3)SC2)cc1,i,i,0.0%,11.2µM*
Cc1cc2nnc(SCc3ccc(F)cc3)n2c2ccccc12,i,i,23.7%,35.5µM*
CC(C)C(=O)N1CCN(c2ccc([N+](=O)[O-])c(NC(C)c3ccccc3)c2)CC1 (stereo not given),?,i,-0.6%,20µM*

# Assay outcomes from PubChem.
